Compound activity (PubChem BioAssay)
OvCa metastasis: Primary qHTS assay for Inhibitors of ovarian cancer metastasis using an organotypic tumor microenvironment (TME) model; SKOV3ip1-GFP adhesion/invasion on 3D omental model, fluorescence; Potency, µM (highest dose often 45.8 µM), for the others: top-dose activity change, negative = inhibition, usual class: inhibitors; 46,000 tested, 0.1% active;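 also: plate controls were DMSO wells for no effect and tomatine positive control wells for full effect; nearly all actives have a fitted effect of over 65% in size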
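Primary human omental fibroblast/mesothelial 3D culture pre-formed 48 h. SKOV3ip1-GFP cells added with compounds (0.36-46 umol/L), incubated 2 h RT/16 h 37 C, fixed; GFP cells quantified at 488/509 nm.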
p53null 39C kill: qHTS Screen for Compounds that Selectively Target Cancer Cells with p53 Mutations: Cytotoxicity of p53 Null Cells at the Nonpermissive Temperature | Potency, µM (titrated, usually from 46.1 µM), without a hit: at the highest dose activity, negative = cell killing, most hits filed as cytotoxic | H1299 p53-null (neo) cells, 39C, ATPlite viability, 24 h | 55,000 tested, 0.97% active | AID 904, 2007;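 also: 0% = DMSO only and -100% = full killing by 100 µM tamoxifen; nearly all actives have a fitted effect of over 50% in size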
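Luminescent ATP signal reported cell survival after H1299 lines (neo, p53 null; or p53 A138V) received up to 46 uM compound and 24 hr incubation at 39C.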
pS6 MEF inh: Acumen qHTS Assay for Inhibitors of the mTORC1 Signaling Pathway in MEF (Tsc2-/-, p53-/-) Cells: Sytravon; Tsc2-/- p53-/- MEF, phospho-rpS6 immunofluorescence/PI, 24 h; Potency, µM (highest dose often 38.3 µM), without a hit: top-dose activity change, negative = inhibition, actives largely listed as inhibitors; 44,000 tested, 0.78% active;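 also: plate controls were DMSO for no effect and rapamycin for full effect; nearly all actives have a fitted effect of over 50% in size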
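Compounds act on Tsc2-/-, p53-/- fibroblasts carrying an empty vector for 24 h before fixation and dual staining for phospho-S6 and DNA (propidium iodide). Values are percentages of cells above a rapamycin-defined pS6/PI threshold.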
S16 F2sN tox: Cell viability qHTS assay in S16 Pmp22-F2sN cells; S16 Pmp22-F2sN Schwann cells viability, CellTiter-Glo, 24 h; Potency, µM (series often up to 57.5 µM), for inactives: at the highest dose activity change, negative = cytotoxicity, hits mostly cytotoxic; 43,000 tested, 0.48% active; AID 1508642, 2021; also: nearly all actives have a fitted effect of over 65% in size
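Seed 500-1,000 S16 Pmp22-F2sN cells per well in phenol-red-free DMEM with 10% heat-inactivated FBS; pin-add 23 nL compound; incubate 24 h at 37C; add CellTiter-Glo, wait 15 min protected from light; read luminescence.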
PMP22 txn: Cell-based coincidence reporter assay to measure PMP22 gene transcription in S16 Pmp22-F2sN cells - Primary screen | S16 Pmp22-F2sN Schwann cells (luciferase reporters placed in the Pmp22 gene), FLuc/NLuc coincidence luminescence, 24 h | Potency, µM (series often up to 57.5 µM), without a hit: top-dose activity change, negative = inhibition, hits mostly inhibitors | 43,000 tested, 2% active | AID 1508649, 2021; active = clear falling dose curves in both reporters; inconclusive = both reporters move, but less clearly or upward; inactive = either reporter flat; the % is the NLuc reporter signal
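Transcriptional readout in edited S16(c9) cells: two luciferases reported from the Pmp22 locus, measured in turn after 24 h compound incubation.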
p53null 32C tox: qHTS Screen for Compounds that Selectively Target Cancer Cells with p53 Mutations: Cytotoxicity of p53 Null Cells at the Permissive Temperature. H1299-neo p53 null cells, ATP luminescence, 24 h, 32C. Potency, µM (titrated, usually from 46.1 µM), for the others: top-dose activity change, negative = cytotoxicity, most hits filed as cytotoxic. AID 903, 2007. 55,000 tested, 0.62% active;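 also: 0% = DMSO only and -100% = full killing by 100 µM tamoxifen; nearly all actives have a fitted effect of over 55% in size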
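ATP-content luminescence in p53-null H1299-neo cells after 24 h compound exposure (up to 46 uM) at 32C permissive temperature; 0% and 100% killing set by DMSO and 100 uM tamoxifen; Hill-equation AC50.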
The depositor's hits bear a star; i = inactive; ? = inconclusive; . = not tested or not shown. Most compounds without a hit are left out; they make up all but 3% or so of the library. Unless noted, calls follow the shape of the dose curve; as a rule, active = well fitted curve in the direction sought with a large enough effect; inconclusive = small, poorly fitted or top-dose-only effect, or another doubt; inactive = no such curve, though single readings can be large; an effect the other way counts as inactive or inconclusive. Unless noted, % is scaled to controls: 0 for no effect and ±100 for the full control effect; potency is read from the fitted curve at half-maximal effect.

SMILES | OvCa metastasis | p53null 39C kill | pS6 MEF inh | S16 F2sN tox | PMP22 txn | p53null 32C tox
COc1ccccc1-c1cc(C(=O)Nc2cc(OC)c(OC)c(OC)c2)no1 | -26% | -18% | ? | ? | 3.8µM* | 9%
COc1ccccc1NC(=O)c1c(NCc2ccc(OC)c(OC)c2OC)sc2c1CCCC2 | 13% | 27% | -10% | ? | 5µM* | 35%
CCn1cc(C(=O)NC(C)c2ccccc2)c(=O)c2cc(S(=O)(=O)N3CCc4ccccc4C3)ccc21 (centres undefined) | i | -13% | 11% | -3% | ? | 14%
COC(=O)c1c(-c2ccc(Cl)cc2)noc1N1CCN(c2cccc(C)c2C)CC1 | ? | 22% | -18% | ? | ? | -9%
COc1cccc(-c2ccc(NC(=O)C3=C(C(=O)O)CCC3)c(F)c2)c1 | 11% | . | . | . | . | .
O=C(NCCc1ccccc1)c1ccc(Nc2nc3ccccc3n3nnnc23)cc1 | -10% | ? | -2% | 28µM* | ? | ?
CCCNC(=O)c1ccc(-n2c(-c3ccccc3)cc3c2CCC(C)C3)cc1 (centres undefined) | -27% | 44% | ? | 25% | ? | 0%
Oc1c(C(Nc2ccccn2)c2ccccc2F)ccc2cccnc12 (centres undefined) | 1% | 4µM* | ? | 2µM* | ? | ?
CCCN1C(=O)C(O)(CC(=O)c2ccc(CC)cc2)c2ccccc21 (centres undefined) | 9% | 27% | 15µM* | -25% | 6% | 11%
Cc1ccc(-c2nc3n(n2)Cc2ccccc2-3)cc1 | . | ? | . | . | . | 8.9µM*
COc1cc([C@@H]2c3cc4c(cc3[C@@H](O[C@@H]3O[C@@H]5CO[C@@H](C)O[C@@H]5[C@H](O)[C@@H]3O)[C@H]3COC(=O)[C@H]23)OCO4)cc(OC)c1O | -12% | . | . | . | . | .
O=C(Nc1ccc(NC(=O)c2ccco2)nc1)c1cccnc1 | . | ? | . | . | . | 13µM*
Cc1ccc(NCc2cc3cc4c(cc3n(CC(=O)Nc3ccc(C)cc3)c2=O)OCCO4)cc1 | -12% | 5% | 4.6µM* | ? | ? | -9%
Cn1c(=O)c(Oc2ccc(F)cc2F)cc2cnc(NC3CCOCC3)nc21 | -20% | . | . | . | . | .
Cc1cc(C(C)Nc2ccccc2)c2nc(N3CCOCC3)cc(=O)n2c1 (centres undefined) | -12% | . | . | . | . | .
CCCOc1ccc(-c2nc3ccccc3c(=O)o2)cc1 | i | 5µM* | 5% | 8% | -2% | 16µM*
CCCn1c(=O)c2[nH]c(-c3cnn(Cc4cccc(C(F)(F)F)c4)c3)nc2n(CC)c1=O | 3% | . | . | . | . | .
CC1CCN(S(=O)(=O)c2ccc(C(=O)Nc3sc4c(c3C(N)=O)CC(C)(C)NC4(C)C)cc2)CC1 | ? | 8% | 18µM* | ? | ? | 15%
COc1cccc(-c2noc(-c3cc4ccccc4oc3=O)n2)c1OC | -2% | -7% | -2% | 10% | -2% | -29%
CCCN(CCC)c1ccc(C2N=C(N)Nc3nc4ccccc4n32)cc1 (centres undefined) | ? | 3.2µM* | -4% | ? | ? | ?
CCCCN1C(=O)C(O)(CC(=O)c2ccc(CC)cc2)c2cc(Br)ccc21 (centres undefined) | -1% | ? | 16µM* | ? | ? | 65%
C=CCN1C=CC(=C/C=C(/C#N)C(=O)OCC)C=C1 | . | ? | . | . | . | 8.9µM*
Cc1cccc(Cn2nnc3c(=O)[nH]c(C4CCCN(C(=O)c5ccc(C(C)(C)C)cc5)C4)nc32)c1 (centres undefined) | ? | 20µM* | -1% | ? | -23% | ?
COc1ccc(S(=O)(=O)NCC(c2ccco2)S(=O)(=O)c2cccs2)cc1C (centres undefined) | -2% | -1% | -1% | 22µM* | ? | 15%
CCOc1ccc(C2CC(=O)c3c([nH]c(C(=O)OCCOc4ccccc4)c3C)C2)cc1 (centres undefined) | -11% | ? | -10% | 28µM* | ? | -23%
SMILES | OvCa metastasis | p53null 39C kill | pS6 MEF inh | S16 F2sN tox | PMP22 txn | p53null 32C tox
O=C(CCCCCCC(=O)Nc1cccnc1)NO | -19% | . | . | . | . | .
CCS(=O)(=O)N1CCCc2cc(C(=O)Nc3cccc(C(C)=O)c3)ccc21 | 1% | 6% | 2% | -19% | 9% | -5%
CCOc1ccc(NC(=O)c2ccc3c(c2)nnn3C2CCCC2)cc1 | i | -11% | 0% | -30% | ? | -5%
COc1cccc(/C=C/C(=O)Nc2ccc3nc(N4CCN(C)CC4)cc(C)c3c2)c1OC | ? | 20µM* | ? | 32µM* | ? | ?
CN1CCN(CCCNC(=O)Cn2c(-c3cccs3)cc3ccccc32)CC1 | 14% | -5% | -8% | 12% | ? | 1%
CC1CCCCN1CCNC(=O)c1ccc(Cn2c(SCc3ccccc3)nc3cccnc32)cc1 (centres undefined) | i | 16µM* | -11% | -21% | -46% | 13µM*
COc1ccc(N2CCN(CCCNC(=O)Nc3ccccc3Cl)CC2)cc1 | -16% | 3% | -9% | -7% | -21% | -11%
C#CCn1c(/C=C/c2ccc(Cl)cc2)nc2ccccc21 | -4% | 4µM* | 1% | ? | 3% | 3.2µM*
Cc1ccc(NC(=O)c2c(NC(=O)C(F)(F)F)sc3c2CCCCC3)cc1 | i | ? | 11% | ? | 10µM* | ?
CC(=O)Nc1ccc(NC(=O)CCc2c(C)nc3c(c(C)nn3-c3ccccc3)c2C)cc1 | -7% | ? | -2% | -7% | -7% | 0%
CCOc1ccc(CNC(=O)c2ccc(NC(=O)N3CCCCc4ccccc43)cc2)cc1 | 4% | 27% | 1% | ? | -21% | 9%
Cc1ccc(-c2cc(-c3ccccc3)no2)c(O)c1 | . | . | . | . | . | 7.9µM*
